Experimental data taken from ChEMBL document CHEMBL4513216, “Probing the Open Global Health Chemical Diversity Library for Multistage-Active Starting Points for Next-Generation Antimalarials” (ACS Infect Dis, 2020).
In all, about 69,000 compounds went through this assay and about 8,600 (12%) showed an effect of 50% or more. Many of the other results were omitted from the sample, so strong results are more common in it than they were.

These compounds were tested on Plasmodium berghei (assay: Screen against P. berghei liver stage (PbLuc), transformed with Luciferase, at 10uM). Details: tested at 10 uM.
Assay type: functional, HepG2
`CCCS(=O)(=O)N1CCc2c(COCC)cncc2C1` showed an INHIBITION of 33%. Work on `CNCC1CCC(c2cc(CN(C)C(=O)c3cnccn3)n(C)n2)CC1` (stereo not given) yielded an INHIBITION of 25.8%. `Cc1nn(C)c(C)c1C1COCCN1C(=O)c1cc(F)ccc1F` (stereo not given) showed an INHIBITION of -2.19%. For `CNC(=O)c1ccc(CNc2ccncc2Cl)cc1`, the INHIBITION was 57.7%. Work on `CNC(=O)NCC(=O)N1CCCC1Cc1cccc(F)c1` (stereo not given) yielded an INHIBITION of 10.6%. `Cc1noc(C(C)N2CCc3[nH]c4ccc(Cl)cc4c3C2)n1` (stereo not given) showed an INHIBITION of 28.7%. For `CCCn1cc(NC(=O)c2cccc(CN3CC[C@H](O)C3)c2)nn1`, the INHIBITION was 65.6%. `CCc1nc(C2CCCN2C(=O)c2cc3c(s2)CCC3)no1` (stereo not given) gave an INHIBITION of 7.08%. `CC(C)(C)n1ncc2c(=O)n(CC(=O)NCCc3ccccc3)cnc21` was tested, and the INHIBITION was -25.4%. `Cc1ccc2[nH]c(CNC(=O)C3CC4(CCNCC4)CN3C)nc2c1C` (stereo not given) gave an INHIBITION of 66.3%. Compound `COc1ccc(-c2nnc([C@H]3CCN(C4CCC4)C3)o2)cc1` has an INHIBITION of 57.8%. Work on `CCc1ccc(CNC(=O)NCc2nnc3n2CCC3)s1` yielded an INHIBITION of 25.1%. `Cc1cc(CC2COc3ccccc3C2)cnc1N` (stereo not given) gave an INHIBITION of 75.1%. With `COCCC(=O)N1C[C@@H](c2cccc(OC)c2)[C@@]2(CCCCC(=O)N2)C1` the INHIBITION was 3.48%. In the case of `Cc1ccc(OCC2CCCN(C(=O)CN3CCOCC3)C2)cc1` (stereo not given), the INHIBITION was 56.5%. `COCCN1C(=O)C2(CCC(C(=O)Nc3ccc(C)cc3)CC2)N=C1C` (stereo not given) was tested, and the INHIBITION was 31.4%. `CCCc1nc(C)cc(N2CCNC(C(=O)NC3CC3)C2)n1` (stereo not given) gave an INHIBITION of 47.1%. `CC(C)c1ccc(NC(=O)Cn2cc(I)cn2)cc1` was tested, and the INHIBITION was 82.2%. In the case of `CN(Cc1ccco1)[C@@H]1CN(Cc2nccs2)C[C@@H]2CCCO[C@@H]21`, the INHIBITION was 44.3%. With `OCCNc1nccc(-c2c[nH]nc2-c2ccncc2)n1` the INHIBITION was 41.2%. For `Cc1cc(C2CCCCN2C(=O)c2cccn2C)nc2nccn12` (stereo not given), the INHIBITION was 18.3%. `Cc1nccn1CCC(=O)N1CCCN(c2ccccc2)CC1` was tested, and the INHIBITION was 28.7%. With `CCN(CC)CC(=O)N1CCN(c2nc(C)cc(OC)n2)CC1` the INHIBITION was 2.54%. `COc1cc(C(=O)NCC2CCCO2)nc2c(C)cc(F)cc12` (stereo not given) gave an INHIBITION of -14.8%. `Cn1cccc1CNC(=O)CCCc1nnc2ccccn12` was tested, and the INHIBITION was -23.7%. `O=C(C1CC1)N1CCc2c(ncnc2NCCc2nc3c(s2)CCC3)C1` was tested, and the INHIBITION was 52.2%. `CCOC(=O)CN1CC(c2nc(-c3ccsc3)no2)C1` gave an INHIBITION of 9.96%. `Cc1ccc(C(=O)N2C[C@@H](OCc3cccnc3)[C@H]3OCCC[C@H]32)o1` was tested, and the INHIBITION was 10.6%. `Cc1noc(C)c1CS(=O)(=O)C(C)C(=O)N(C)c1ccccc1` (stereo not given) was tested, and the INHIBITION was 11.5%. Work on `N[C@H]1CN(C(=O)CCCc2ccc(F)cc2)C[C@@H]1C1CC1` yielded an INHIBITION of 25.1%. `O=c1[nH]c2c(-c3ccccn3)nsc2c(=O)n1CC1CC1` gave an INHIBITION of 7.3%. Compound `CN1CCC(CCNC(=O)c2ccc(N(C)S(C)(=O)=O)cc2Cl)CC1` has an INHIBITION of 8.47%. `Cn1cc(NC(=O)CNC(=O)N2CCN(c3ccccc3)CC2)cn1` gave an INHIBITION of 21.5%. In the case of `COc1ccccc1CNc1ncnc2c1NC(=O)CN2`, the INHIBITION was -79.3%. For `Cn1ncnc1-c1ccnc(NCc2ccncc2)n1`, the INHIBITION was 14.5%. Work on `CN(C(=O)c1cc(Cl)c[nH]1)C1CCN(c2ccccn2)CC1` yielded an INHIBITION of 50.4%. In the case of `Cc1nn(C)c(Cl)c1C1CCCN1C(=O)c1ccncc1` (stereo not given), the INHIBITION was 38.5%. Work on `Fc1ccc(CN2CCCC(c3nccnc3-n3ccnc3)C2)cc1` (stereo not given) yielded an INHIBITION of 6.32%. `CCC(=O)N1CCCC(c2nc(N(C)C)ncc2-c2ccc(F)cc2)C1` (stereo not given) gave an INHIBITION of 73.1%. With `O=C(C1CCOC1)N1CCN(Cc2ccc3c(c2)CCO3)CC1` (stereo not given) the INHIBITION was 41.5%. In the case of `CCS(=O)(=O)N1CCC2(CC(=O)N(c3ccccc3C)C2)C1` (stereo not given), the INHIBITION was -25.8%. Compound `Cc1nccc(-c2cccc(NCC(=O)N3CCOC(C)C3)c2)n1` (stereo not given) has an INHIBITION of 15.5%. Work on `Cc1nn(C)c(C)c1CNCc1ccc(N2CCOCC2)nc1` yielded an INHIBITION of 32.8%. `CNC(=O)C(C)CN(C)C(=O)Nc1cc(F)cc(Br)c1` (stereo not given) gave an INHIBITION of 83.3%. In the case of `Cc1nc(COCC2CN(C(N)=O)Cc3nccn3C2)cs1` (stereo not given), the INHIBITION was 40.5%. With `CC(=O)N1CCCC1c1nnn2cc(NCc3cccnc3)ccc12` (stereo not given) the INHIBITION was -15.3%. `CCc1nc(CNC2CCN(S(C)(=O)=O)CC2)cs1` gave an INHIBITION of 28.3%. Work on `COCCCNC(=O)C(C)(C)N(C)C1CCCC1` yielded an INHIBITION of 72.1%. Work on `Cc1nc(CCCNC(=O)C2CC(=O)N(C3CC3)C2)sc1C` (stereo not given) yielded an INHIBITION of 56.8%. With `CN(CCN1CCCC1=O)S(=O)(=O)CC1CCCC1` the INHIBITION was 88%. For `CN(CCCSc1ccccc1)C(=O)Cn1ncc(N(C)C)cc1=O`, the INHIBITION was 31.7%. With `CN(C)C(=O)COCc1cncc2c1CCN(C1CCOCC1)C2` the INHIBITION was 4.68%. Compound `COCCN1CCCC(C)(c2cc(O)[nH]n2)C1` (stereo not given) has an INHIBITION of -3.02%. Work on `Cc1ccc(C)c(Sc2nccn(C)c2=O)c1` yielded an INHIBITION of -13.1%. With `CNc1ncc(C(=O)N[C@H]2CN(CCCSC)C[C@@H]2C2CC2)cn1` the INHIBITION was 1.71%. `COCCN(CC1CC1)c1nc(CCN)nc2ccccc12` gave an INHIBITION of 16.2%. In the case of `CC(=O)Nc1ccccc1Sc1nc(Br)nn1C`, the INHIBITION was 5.58%. For `Cn1cnc2c1CCN(Cc1noc(-c3ccccc3)n1)C2`, the INHIBITION was 43.7%. Work on `O=C(CC1CCN(c2cccnn2)CC1)Nc1nncs1` yielded an INHIBITION of 31.3%. In the case of `Cn1cnc2c1CCN(CCS(=O)(=O)c1ccccc1)C2`, the INHIBITION was 24.4%. `CC(=O)Nc1ncc(S(=O)(=O)Nc2cccc(C)c2)s1` gave an INHIBITION of 27.5%. In the case of `CC(=O)N1CCC(c2cncc(N3CCC(O)C3)n2)CC1` (stereo not given), the INHIBITION was 23.9%. `CN1C[C@@H](N)C[C@H]1C(=O)N1CCC(CCCc2ccccc2)CC1` was tested, and the INHIBITION was 55.9%. With `CC(C)[C@]1(O)CN(C(=O)COCC(N)=O)C[C@H]1C` the INHIBITION was 10.6%. Work on `OCCC1(NCc2ccc(-n3cccn3)cc2)CCOCC1` yielded an INHIBITION of 12%. Compound `Cc1noc2ncc(C(=O)N3CCCC(n4ccnc4C)C3)cc12` (stereo not given) has an INHIBITION of 32.3%. With `O=C(NCC1CC1)C1CN(Cc2cccs2)Cc2ccnn2C1` (stereo not given) the INHIBITION was -19.1%. `CC(C)CCN1CCN(C(=O)c2cnccn2)CC1` was tested, and the INHIBITION was 25%. With `CN(C)C(=O)CN1CC[C@H]2CN(C3CCOCC3)C[C@@H]2C1=O` the INHIBITION was 30.9%. In the case of `CN(Cc1nnc2n1CCC2)S(=O)(=O)c1ccc(Br)cc1Cl`, the INHIBITION was 52.6%. Compound `Cc1csc(NC(=O)CN2CCC(c3ccnn3CCO)CC2)n1` has an INHIBITION of 66%. Compound `Cc1ccc(C(CNCc2c[nH]nc2C)N(C)C)cc1` (stereo not given) has an INHIBITION of -4.33%. In the case of `O=c1[nH]c(N2CCN(C3CC3)CC2)nc2c1cnn2-c1ccccc1`, the INHIBITION was 24.7%. `Cc1nccc(C2CCCCN2Cc2ccccc2)n1` (stereo not given) showed an INHIBITION of 20.8%. Work on `Cc1nn(C)cc1Cn1c(=O)ccc2ccccc21` yielded an INHIBITION of 33%. `Cc1ccc(CN(CCCN2CCOCC2)Cc2cnc(C)n2C)o1` showed an INHIBITION of -11.7%. `CCNC(=O)NC(=O)CN1CCC(c2cccc(F)c2)C1` (stereo not given) was tested, and the INHIBITION was 15.8%. In the case of `Cc1cnn(CC2CCCN2Cc2noc(C(C)C)n2)c1` (stereo not given), the INHIBITION was 25.6%. Compound `Cc1nn(C)c2nc(N3CCCCC3c3cccnc3)sc12` (stereo not given) has an INHIBITION of 33.1%. Compound `COc1ccc(NC(=O)N(C)Cc2ccsc2)cn1` has an INHIBITION of 17.4%. Compound `CN(CCO)Cc1nnc(C2CCN(C(=O)C3CCOCC3)CC2)n1C` has an INHIBITION of 39.1%. `Fc1cccc(Cl)c1CNCCOc1ccccn1` was tested, and the INHIBITION was 27%. For `CNC(=O)NC(=O)CCSc1ccccc1C`, the INHIBITION was 29.8%. `CN1C[C@H](NC(=O)c2cscn2)[C@@H]2OCCC[C@@H]21` showed an INHIBITION of 35.8%. Compound `O=C(NCc1ccc(C(=O)N2CCCC2)cc1)c1cn2c(n1)CNCC2` has an INHIBITION of 16.1%. With `COc1ccc(C[C@H]2CN(Cc3ccoc3)CC[C@H]2OC)cc1` the INHIBITION was 63.3%. Compound `Cc1cc2nc(SCC(=O)NC(C)C)n(Cc3ccco3)c(O)c-2n1` has an INHIBITION of 12.6%. In the case of `CCc1cc(=O)[nH]c(SCc2ccccn2)n1`, the INHIBITION was -35.5%. `CC(C)CC(=O)NC1CC2(CCN(CCF)CC2)Oc2ccccc21` (stereo not given) showed an INHIBITION of 34.6%. With `COc1ccccc1OCCCc1cc(C)nc(N)n1` the INHIBITION was -16.7%. In the case of `CSc1ccccc1NC(=O)C1CN(C(=O)c2ccc3c(c2)OCO3)C1`, the INHIBITION was 12.7%. For `Cc1cc(N(Cc2cccs2)C2CC2)n2nc(C(F)(F)F)nc2n1`, the INHIBITION was 26.6%. In the case of `O=C1CCNC(=O)N1CC(=O)N1CCC1c1ccc(F)cc1` (stereo not given), the INHIBITION was -14.5%. `O=C(NCc1cc(=O)n2c(n1)CN(CC1CC1)CCC2)c1ccsc1` showed an INHIBITION of 89.2%. In the case of `CCN1CCC(CNCc2cc(OC)ccc2OC)C1` (stereo not given), the INHIBITION was 10.1%. In the case of `CC(NC(=O)CSCC#N)c1ccc(F)cc1` (stereo not given), the INHIBITION was -13.3%. Work on `CCc1cnc(N2C[C@H]3CCCC(N(C)Cc4ccccn4)[C@H]3C2)nc1` (stereo not given in full) yielded an INHIBITION of 33.1%. Compound `O=C(C1CC1)N1C[C@H]2CCCN(S(=O)(=O)c3ccc(Cl)s3)[C@H]2C1` has an INHIBITION of 31.3%. With `O=S(=O)(C1CC1)N1CCc2c(CN3CCOCC3)cncc2C1` the INHIBITION was 12.6%. `Cc1ncccc1C(=O)NC1(c2cccc(F)c2)CCOCC1` was tested, and the INHIBITION was 76.2%. `CC(Cn1ccnc1)NC(=O)N1CCN(Cc2ccsc2)CC1` (stereo not given) gave an INHIBITION of 31.9%. `Cc1nccn1-c1ccc(CNS(=O)(=O)N2CCCC(C)C2)cn1` (stereo not given) was tested, and the INHIBITION was 37.7%. Work on `c1cnn(Cc2nnc3n2CCCN(Cc2ccsc2)C3)c1` yielded an INHIBITION of 32.4%. `CCOCCc1nc(CCc2ccccc2)n[nH]1` gave an INHIBITION of 26.7%. In the case of `CN(C)CCO[C@@H]1CC[C@H]2[C@H]1OCCN2C(=O)CCc1ccccc1`, the INHIBITION was 5.65%.
